Consider one molecule from PubChem BioAssay AID651623 (National Center for Advancing Translational Sciences (NCATS), 2012).

Molecules are shown by their SMILES. Activity calls are given as the source filed them.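 The calls were made as follows: active = inhibition of at least 60% at 114 µM; inconclusive = inhibition from 30% up to below 60% at 114 µM; inactive = inhibition below 30% at 114 µM.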

Ubiquitin carboxyl-terminal hydrolase 8 (Homo sapiens), sequence (P40818 whole entry, looked up): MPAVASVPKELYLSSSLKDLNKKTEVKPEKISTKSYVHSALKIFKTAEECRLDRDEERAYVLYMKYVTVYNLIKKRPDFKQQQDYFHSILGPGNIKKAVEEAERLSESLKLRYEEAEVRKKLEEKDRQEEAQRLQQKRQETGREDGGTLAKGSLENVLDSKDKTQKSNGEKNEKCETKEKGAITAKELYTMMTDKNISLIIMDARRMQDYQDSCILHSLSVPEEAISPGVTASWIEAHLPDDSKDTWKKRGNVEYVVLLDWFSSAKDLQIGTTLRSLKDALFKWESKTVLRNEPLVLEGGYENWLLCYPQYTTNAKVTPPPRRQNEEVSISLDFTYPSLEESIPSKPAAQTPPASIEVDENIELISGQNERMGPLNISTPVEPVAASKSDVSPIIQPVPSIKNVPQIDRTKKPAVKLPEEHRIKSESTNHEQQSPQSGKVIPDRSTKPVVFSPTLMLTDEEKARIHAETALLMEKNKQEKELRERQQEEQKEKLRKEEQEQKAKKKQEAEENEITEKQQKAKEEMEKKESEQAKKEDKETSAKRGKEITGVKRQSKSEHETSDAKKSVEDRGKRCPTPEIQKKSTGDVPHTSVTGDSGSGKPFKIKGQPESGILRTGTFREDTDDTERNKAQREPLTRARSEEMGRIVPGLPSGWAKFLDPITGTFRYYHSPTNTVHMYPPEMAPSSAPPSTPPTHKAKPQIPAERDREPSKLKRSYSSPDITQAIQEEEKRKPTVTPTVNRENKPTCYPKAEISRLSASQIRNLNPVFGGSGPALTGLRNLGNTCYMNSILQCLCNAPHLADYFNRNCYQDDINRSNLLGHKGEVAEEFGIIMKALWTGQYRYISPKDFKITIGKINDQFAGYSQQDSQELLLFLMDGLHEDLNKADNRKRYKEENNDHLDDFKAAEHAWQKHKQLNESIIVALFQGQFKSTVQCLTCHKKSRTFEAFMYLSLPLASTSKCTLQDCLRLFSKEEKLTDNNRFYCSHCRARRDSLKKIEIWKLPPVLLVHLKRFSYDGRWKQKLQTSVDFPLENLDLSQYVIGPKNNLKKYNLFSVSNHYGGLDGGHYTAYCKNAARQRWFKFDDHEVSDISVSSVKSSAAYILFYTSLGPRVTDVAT

This assay concerns the target Ubiquitin carboxyl-terminal hydrolase 8 (Homo sapiens) (UniProt P40818). Briefly: Inhibitors of USP1/UAF1: SAR in USP8 diubiquitin SDS-PAGE gel assay. The following applies: USP8 K63 diubiquitin cleavage; series mostly up to 114 µM. The source says:
Deubiquitinating enzymes (DUBs) are a class of enzymes that can cleave isopeptide bond formed between the C-terminal carboxylate of ubiquitin and a lysine side-chain amino group on the target protein. Among them, ubiquitin specific proteases (USPs) constitute the largest DUB family. Human USPs are emerging as promising targets for pharmacological intervention because of their connection to a number of human diseases, including prostate, colon and breast cancer (1, 2), pediatric acute lymphoblastic leukemia (3), and familial cylindromatosis (4). The advantage of inhibiting USPs lies in the potential specificity of therapeutic intervention that can lead to better efficacy and reduce nonspecific side effects. In a collaboration between the University of Delaware and the NIH Chemical Genomics Center, a high-throughput screen assay was developed to screen for USP1/UAF1 inhibitors (5). […]
The inhibition assay contains 80 nM USP8, 2 microM K63 linked diubiquitin, and inhibitors at varied concentrations (0.08 microM - 114 microM). […] The intensity of the individual diubiquitin and monoubiquitin band was quantified using Quantity One 4.3.1 (Biorad, Hercules, CA). The percentage of the conversion was determined and used to calculate the reaction rate. […]
On to `Cc1cnc(-c2ccccc2C(C)C)nc1NCc1ccc(-n2ccnn2)cc1`, for which the molecule was classed as inactive.
